In PubChem BioAssay (EPA / NIEHS):
Inconclusive results are not listed. Activity calls are given as the source filed them. Rule for the calls: active = hit-call score of the fitted dose curve at least 0.9, where 1 is the maximum; inconclusive = response in the unintended direction; inactive = score below 0.9.

How the values were obtained:
[1] = Tanguay_ZF_120hpf_MORT_legacy: (Legacy) Oregon State University Tanguay Lab 120 Hour Post-fertilization zebrafish Assay for Mortality (AID 2283633)
In short: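 Mortality endpoint from a multiplexed whole-embryo zebrafish screen. Dechorionated wild-type embryos received compound at 6 hpf and remained under static exposure at 28C until 120 hpf, with death noted as a present/absent call.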

[2] = Tanguay_ZF_120hpf_YSE_legacy: (Legacy) Oregon State University Tanguay Lab 120 Hour Post-fertilization zebrafish Assay for Yolk Sac Edema (AID 2283634);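 for AC50: actives raise the incidence of yolk sac edema above the DMSO baseline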
In short: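 Readout: presence or absence of yolk sac edema at 120 hpf, fitted upward against DMSO controls. Exposure ran statically from 6 hpf in dechorionated embryos kept at 28C.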

[3] = Tanguay_ZF_120hpf_AXIS_legacy: (Legacy) Oregon State University Tanguay Lab 120 Hour Post-fertilization zebrafish Assay for Body Axis Malformation (AID 2283635)
In short: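 Static 6–120 hpf chemical exposure of dechorionated wild-type 5D zebrafish, one per well at 28C; morphology endpoint scored binary at 120 hpf relative to DMSO control.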

[4] = Tanguay_ZF_120hpf_EYE_legacy: (Legacy) Oregon State University Tanguay Lab 120 Hour Post-fertilization zebrafish Assay for Eye Malformation (AID 2283636);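 note: binary presence or absence of eye malformation scored by brightfield in 120 hpf larvae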
In short: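 Dechorionated Tropical 5D zebrafish embryos, one per well from 6 hpf, static exposure to 120 hpf at 28C, 0.64% DMSO. Eye malformation scored present/absent by brightfield; dead embryos not scored.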

[5] = Tanguay_ZF_120hpf_JAW_legacy: (Legacy) Oregon State University Tanguay Lab 120 Hour Post-fertilization zebrafish Assay for Jaw Malformation (AID 2283638)
In short: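 Static waterborne exposure of dechorionated wild-type (Tropical 5D) zebrafish from 6 to 120 hpf at 28C, 0.64% DMSO vehicle; 5uM trimethyltin chloride served as positive control. Jaw morphology recorded as binary at 120 hpf.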

[6] = Tanguay_ZF_120hpf_OTIC_legacy: (Legacy) Oregon State University Tanguay Lab 120 Hour Post-fertilization zebrafish Assay for Otic Vesicle Malformation (AID 2283639)
In short: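 Embryos from 5D wild-type adults exposed in plates; DMSO 0.64% v/v final. Sealed, light-protected, 28C, static to 120 hpf. Otic vesicle malformation recorded as binary endpoint; gain-of-signal fitted vs DMSO.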

[7] = Tanguay_ZF_120hpf_SNOU_legacy: (Legacy) Oregon State University Tanguay Lab 120 Hour Post-fertilization zebrafish Assay for Snout Malformation (AID 2283637)
In short: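 Dechorionated tropical 5D wild-type zebrafish embryos exposed statically from 6 to 120 hpf at 28C, one per well, in 0.64% DMSO. Snout malformation scored as present/absent by brightfield at 120 hpf; dead embryos not scored.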

Measured: AC50

CCCCCCOC(=O)CC(CC(=O)OCCCCCC)(OC(=O)CCC)C(=O)OCCCCCC
not listed: [7]
inactive: all other assays above

CNC(C)=O
inactive: [1] | [3] | [7] | [5]

Cc1nccn1-c1ccc(Sc2cccc(C3(C(N)=O)CCOCC3)c2)cc1
not listed: [3]
inactive: all other assays above

CCCCCOC(C)=O
inactive: all assays above

c1ccc2c(c1)-c1cccc3c1c-2cc1ccccc13
not listed: [3] | [5]
inactive: all other assays above

Cc1ncc([C@@H](CCCCCCc2ccc3c(n2)NCCC3)CC(=O)O)cn1
inactive: all assays above

COCc1nnc(-c2ccc[n+]([O-])c2)n1-c1c(Cl)c(Cl)cc2[nH]c(=O)c(=O)[nH]c12
not listed: [3]
inactive: all other assays above

NC(N)=O
not listed: [4] | [5]
inactive: all other assays above

O=S(=O)(O)c1ccc(N=Nc2c(O)ccc3cc(S(=O)(=O)O)ccc23)cc1
not listed: [5]
inactive: all other assays above

Nc1ccn([C@@H]2O[C@H](CO)[C@@H](O)[C@@H]2O)c(=O)n1
inactive: all assays above

Cc1nc(-c2ccccn2)ncc1C(=O)Nn1cc(C)c2cc(F)ccc21
inactive: all assays above

O=C(O)[C@H](O)[C@@H](O)C(=O)O
not listed: [4]
inactive: all other assays above

Cc1ccc(S(=O)(=O)NC(=O)NN2CCCCCC2)cc1
not listed: [2] | [7]
inactive: all other assays above

CC(C)CCCCCCOC(=O)C1CCCCC1C(=O)OCCCCCCC(C)C (centres undefined)
not listed: [3] | [6]
inactive: all other assays above

OCCNCCO
inactive: all assays above

C[C@@H](Oc1ccc(CNC(=O)c2cccnc2Oc2ccc3c(c2)OCO3)c(F)c1)C(=O)O
inactive: all assays above

OCc1ccccc1
inactive: all assays above

OC[C@H]1O[C@@H]2O[C@H]3[C@H](O)[C@@H](O)[C@@H](O[C@H]4[C@H](O)[C@@H](O)[C@@H](O[C@H]5[C@H](O)[C@@H](O)[C@@H](O[C@H]6[C@H](O)[C@@H](O)[C@@H](O[C@H]7[C@H](O)[C@@H](O)[C@@H](O[C@H]1[C@H](O)[C@H]2O)O[C@@H]7CO)O[C@@H]6CO)O[C@@H]5CO)O[C@@H]4CO)O[C@@H]3CO
inactive: all assays above

COc1cc2c(c(OC)c1OC)-c1ccc(OC)c(=O)cc1[C@@H](NC(C)=O)CC2
active: [2] 27.1 µM | [6] 25 µM
inactive: all other assays above

OCC(CO)(CO)CO
not listed: [5] | [7]
inactive: all other assays above

NC(=O)N1c2ccccc2C=Cc2ccccc21
inactive: all assays above
